Source: article PMC4336329 (PLoS ONE, 2015)
The campaign covered roughly 310,000 compounds. About 14,000 (4.5%) showed an effect of 50% or more. Effects have a minus sign here. The list comes from a sample in which strong results are over-represented; it also holds similar structures and randomly drawn compounds.
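Note: peak tail current of the secondary pulse compared with the same well before compound.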

Each molecule was assayed against human ether-à-go-go-related gene (hERG) potassium channel (human, UniProt Q12809) (assay: primary screen, population patch clamp on CHO cells stably expressing hERG; higher = less effect of the substance).
Sequence of human ether-à-go-go-related gene (hERG) potassium channel (Q12809 whole entry, looked up): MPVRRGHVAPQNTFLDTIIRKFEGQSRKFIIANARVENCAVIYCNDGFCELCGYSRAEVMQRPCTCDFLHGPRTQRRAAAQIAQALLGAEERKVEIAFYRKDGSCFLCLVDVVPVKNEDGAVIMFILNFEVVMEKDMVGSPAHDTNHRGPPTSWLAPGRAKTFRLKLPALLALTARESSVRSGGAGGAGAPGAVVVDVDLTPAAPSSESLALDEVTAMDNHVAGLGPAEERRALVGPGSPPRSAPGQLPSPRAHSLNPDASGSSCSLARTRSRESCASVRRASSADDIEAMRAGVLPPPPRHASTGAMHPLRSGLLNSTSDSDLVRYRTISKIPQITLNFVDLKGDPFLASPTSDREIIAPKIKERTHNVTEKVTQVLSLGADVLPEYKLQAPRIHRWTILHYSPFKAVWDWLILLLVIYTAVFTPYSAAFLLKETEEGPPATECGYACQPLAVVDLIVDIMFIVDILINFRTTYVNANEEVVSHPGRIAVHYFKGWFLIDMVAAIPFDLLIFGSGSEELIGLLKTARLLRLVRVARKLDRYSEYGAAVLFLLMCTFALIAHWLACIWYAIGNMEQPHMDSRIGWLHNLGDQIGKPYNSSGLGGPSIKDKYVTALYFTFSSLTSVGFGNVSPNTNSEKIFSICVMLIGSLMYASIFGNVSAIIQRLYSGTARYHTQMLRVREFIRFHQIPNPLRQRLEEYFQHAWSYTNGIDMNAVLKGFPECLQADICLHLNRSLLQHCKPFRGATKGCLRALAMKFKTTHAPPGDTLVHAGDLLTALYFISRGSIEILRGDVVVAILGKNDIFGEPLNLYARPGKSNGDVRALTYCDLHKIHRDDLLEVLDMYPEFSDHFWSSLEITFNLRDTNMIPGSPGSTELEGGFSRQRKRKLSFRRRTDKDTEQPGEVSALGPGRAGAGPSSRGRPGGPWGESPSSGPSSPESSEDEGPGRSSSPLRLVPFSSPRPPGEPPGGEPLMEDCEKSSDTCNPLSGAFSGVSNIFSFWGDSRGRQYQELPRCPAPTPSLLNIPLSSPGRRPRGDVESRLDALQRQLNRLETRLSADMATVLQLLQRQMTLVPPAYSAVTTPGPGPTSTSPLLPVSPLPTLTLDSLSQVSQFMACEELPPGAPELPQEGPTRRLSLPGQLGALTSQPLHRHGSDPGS
With `CCOc1ccc(C(=O)OCCN(CC)CC)cc1.Cl` the “hERG current change (%, negative = inhibition) at 10uM” value was -44.8%. In the case of `CCOCCn1c(CN2CCN(c3ccccc3)CC2)nc2c1c(=O)n(C)c(=O)n2C`, the “hERG current change (%, negative = inhibition) at 10uM” value is reported as -22.1%. `C[n+]1ccccc1/C=C1\Sc2ccccc2N1CCO.[I-]` was tested, and the “hERG current change (%, negative = inhibition) at 10uM” value was -2.79%. `O=C(c1ccccc1)c1ccc2c(c1)OCCOCCOCCOCCO2` was tested, and the “hERG current change (%, negative = inhibition) at 10uM” value was -65%. For `CCOc1ccc(/C=N/NC(=O)C2(O)c3ccccc3-c3ccccc32)cc1`, the “hERG current change (%, negative = inhibition) at 10uM” value was 4.13%. `O=C(NCc1ccccc1)/C(=C\c1ccc(O)cc1)NC(=O)c1ccco1` was tested, and the “hERG current change (%, negative = inhibition) at 10uM” value was -20.7%. `CCOc1ccc(NC(=O)CN(C)C(=O)c2cc(-c3ccc(OC)cc3)nc3ccccc23)cc1OCC` was tested, and the “hERG current change (%, negative = inhibition) at 10uM” value was -2.15%. With `CCOc1ccc(N2CC(O)(c3ccc(F)cc3)[N+]3=C2CCCC3)cc1.[Br-]` (stereo not shown) the “hERG current change (%, negative = inhibition) at 10uM” value was -71.6%. For `COc1ccc(-c2nc(CN3CCN(c4ncnc5ccccc45)CC3)c(C)o2)c(OC)c1`, the “hERG current change (%, negative = inhibition) at 10uM” value was -66.8%. With `CCOc1ccc(C(=O)N2CCN(c3ncccn3)CC2)cc1` the “hERG current change (%, negative = inhibition) at 10uM” value was -9.8%. `O=C1COc2ccc(S(=O)(=O)Nc3ccc4c(c3)OCO4)cc2N1` was tested, and the “hERG current change (%, negative = inhibition) at 10uM” value was 19.4%. `CC1=C(C(=O)OC2CCC(C)CC2)C(c2ccc(O)c([N+](=O)[O-])c2)NC(=O)N1` (stereo not shown) was tested, and the “hERG current change (%, negative = inhibition) at 10uM” value was -0.635%. In the case of `CCC/C(=N\NC(=O)C1CC1)c1ccccc1`, the “hERG current change (%, negative = inhibition) at 10uM” value is reported as -2.21%. `O=C1[C@H]2[C@@H](C(=O)N1c1cccc3ccccc13)C1(C(=O)c3ccccc3C1=O)N1CCC[C@@H]21` was tested, and the “hERG current change (%, negative = inhibition) at 10uM” value was -69%. `CN(C1CCCCC1)S(=O)(=O)c1ccc(S(=O)(=O)N2CCN(C(=O)c3ccccc3F)CC2)cc1` was tested, and the “hERG current change (%, negative = inhibition) at 10uM” value was -12.2%. For `O=C(O)COCC(=O)Nc1ccc(OCCc2ccccc2)cc1`, the “hERG current change (%, negative = inhibition) at 10uM” value was 11.8%. For `O=C(N/N=C/c1ccco1)c1ccc(NC(=O)C2CC2)cc1`, the “hERG current change (%, negative = inhibition) at 10uM” value was 18.2%. `Cc1ccc(-c2nnc(N3CC(C)OC(C)C3)c3ccccc23)cc1` (stereo not shown) was tested, and the “hERG current change (%, negative = inhibition) at 10uM” value was -20.6%. In the case of `NC(=O)COc1ccc(C23CC4CC(CC(C4)C2)C3)cc1`, the “hERG current change (%, negative = inhibition) at 10uM” value is reported as 7.2%. For `c1cncc(-c2nc(N3CCOCC3)c3ccccc3n2)c1`, the “hERG current change (%, negative = inhibition) at 10uM” value was -17%. In the case of `C(=C\c1ccccc1)/CSc1nnc(-c2ccccn2)n1Cc1ccco1`, the “hERG current change (%, negative = inhibition) at 10uM” value is reported as -50.9%. In the case of `Cc1ccc(CN2CCN(Cc3nc4ccccc4nc3C)CC2CCO)cc1` (stereo not shown), the “hERG current change (%, negative = inhibition) at 10uM” value is reported as -69.7%. `Cl.c1ccc2c(c1)N1CCCN=C1N2CCN1CCCCC1` was tested, and the “hERG current change (%, negative = inhibition) at 10uM” value was -62.8%. With `C(=C\c1ccccc1)/C=N/Nc1nc(N2CCOCC2)nc(N2CCOCC2)n1` the “hERG current change (%, negative = inhibition) at 10uM” value was -9.68%. With `COc1ccc(Cc2nc3ccccc3n2CC(=O)N/N=C/c2ccc(O)cc2)cc1OC` the “hERG current change (%, negative = inhibition) at 10uM” value was 0.975%. For `Cc1nc(-c2cccc(S(=O)(=O)N3CCOCC3)c2)cs1`, the “hERG current change (%, negative = inhibition) at 10uM” value was -2.11%. With `CC(C)Cc1ccc([C@H](C)C(=O)O)cc1` the “hERG current change (%, negative = inhibition) at 10uM” value was 7.11%. With `c1ccc2c(c1)ncn2-c1ncnc2sc3c(c12)CCCC3` the “hERG current change (%, negative = inhibition) at 10uM” value was -27.2%. In the case of `COc1ccc(OCCSc2ncc(CO)n2C)cc1`, the “hERG current change (%, negative = inhibition) at 10uM” value is reported as 12.4%. In the case of `COc1ccc(NC(=S)NN2C(C)CCCC2C)cc1` (stereo not shown), the “hERG current change (%, negative = inhibition) at 10uM” value is reported as 16.6%. `Cc1ccc(-c2nnc(Cc3ccc(Cl)cc3)o2)cc1` was tested, and the “hERG current change (%, negative = inhibition) at 10uM” value was 8.63%. `COc1ccc(NC(=O)CN2C(=O)NC(c3ccccc3)(c3ccccc3)C2=O)cc1` was tested, and the “hERG current change (%, negative = inhibition) at 10uM” value was -55%. With `Cc1ccccc1N=CC=C1OC(C)(C)C(C)(C)O1` the “hERG current change (%, negative = inhibition) at 10uM” value was -1.54%. For `Cc1ccc(C(=O)NC(C)c2ccc(-n3ccnc3)cc2)cc1` (stereo not shown), the “hERG current change (%, negative = inhibition) at 10uM” value was -54%. In the case of `O=C(COC(=O)c1cc(S(=O)(=O)N2CCCCC2)ccc1N1CCOCC1)NCCc1ccc(F)cc1`, the “hERG current change (%, negative = inhibition) at 10uM” value is reported as -25.5%. In the case of `COc1ccc(-c2cc(NCc3ccccn3)n3ncnc3n2)cc1`, the “hERG current change (%, negative = inhibition) at 10uM” value is reported as -23.5%. For `CCOC(=O)c1cc(-c2ccccc2)sc1NC(=O)COC(=O)c1cccc(S(N)(=O)=O)c1`, the “hERG current change (%, negative = inhibition) at 10uM” value was 10.2%. With `CCOC(=O)c1c2c3c(cccc3[nH]c1=O)C(=O)c1ccccc1-2` the “hERG current change (%, negative = inhibition) at 10uM” value was 17.6%. `CCCn1c(=N)c(C#N)cc2c(=O)n3cccc(C)c3nc21` was tested, and the “hERG current change (%, negative = inhibition) at 10uM” value was -53%. In the case of `CCOCCCNC(=O)c1ccc(NC(=O)C2=CSCCO2)cc1`, the “hERG current change (%, negative = inhibition) at 10uM” value is reported as 15.4%. In the case of `CCc1cccc(C)c1NC(=O)CN(C)S(=O)(=O)c1ccc(-c2ccc(=O)[nH]n2)s1`, the “hERG current change (%, negative = inhibition) at 10uM” value is reported as -55.3%. For `COc1ccc(-c2cc(C(=O)OCC(=O)N3CCCC3)c3ccccc3n2)cc1`, the “hERG current change (%, negative = inhibition) at 10uM” value was -19.1%. `COc1ccc(NC(=O)CN(C)C(=O)c2ccc(NS(=O)(=O)c3ccc(C)c([N+](=O)[O-])c3)cc2)cc1` was tested, and the “hERG current change (%, negative = inhibition) at 10uM” value was -2.55%.
